From PubChem
BAZ2B block = blocks human BAZ2B. Q9UIF8. AlphaScreen BAZ2B-H3K14Ac peptide displacement. Potency, µM (top dose mostly 114 µM), inactives show at the highest dose activity change, negative = inhibition, usual class: inhibitors. 360,000 compounds, 4.4% hits; further: on the % scale 0 is the no-effect control and ±100 the full control effect; nearly all actives have a fitted effect of over 60% in size
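AlphaScreen displacement of biotin-H3(5-23)K14Ac peptide (50 nM final) from BAZ2B (50 nM final) in PBS pH 7.4, 0.01% Tween-20; complex preformed 30 min RT, then compounds (top 110 uM) 30 min RT, beads 20 min dark.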
HP1b chromo inh = HP1-beta chromodomain-methylated histone interaction inhibition. P83916. AlphaScreen HP1-beta / biotin-H3K9me3 peptide binding. AID 540317. Potency, µM (highest dose often 114 µM), for the others: at the highest dose activity change, negative = inhibition, actives largely listed as inhibitors. 390,000 compounds, 0.56% hits; further: nearly all actives have a fitted effect of over 70% in size
Target sequence (P83916 whole entry, looked up): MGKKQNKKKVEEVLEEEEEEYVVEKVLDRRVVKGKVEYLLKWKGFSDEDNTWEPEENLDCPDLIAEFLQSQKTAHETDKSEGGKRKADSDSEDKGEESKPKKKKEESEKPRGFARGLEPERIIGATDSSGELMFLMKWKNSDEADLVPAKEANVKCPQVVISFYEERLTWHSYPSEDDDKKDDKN
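Compound inhibition of the preformed complex between 50 nM HP1-beta and 50 nM biotinylated H3K9me3 peptide was read by AlphaScreen. Buffer was PBS pH 7.4 with 0.01% Tween-20. Incubations ran 30 min at room temperature, with 10 ug/mL donor/acceptor beads.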
JMJD2A Tudor = inhibitors of human JMJD2A Tudor domain; AlphaScreen JMJD2A-Tudor / H3K4me3 peptide binding; Potency, µM (highest dose often 114 µM), without a hit: top-dose activity change, negative = inhibition, actives largely listed as inhibitors; 390,000 compounds, 4.4% hits; AID 504339; further: on the % scale 0 is the no-effect control and ±100 the full control effect; nearly all actives have a fitted effect of over 50% in size
G9a block = blocks human histone lysine methyltransferase G9a; G9a H3K9 monomethylation, AlphaScreen, 2 h; Potency, µM (highest dose often 102 µM), without a hit: at the highest dose activity, negative = inhibition, most hits filed as inhibitors; 350,000 compounds, 8.8% hits; further: on the % scale 0 is the no-effect control and ±100 the full control effect; nearly all actives have a fitted effect of over 75% in size
Target sequence (Q96KQ7 913-1193 limits assumed): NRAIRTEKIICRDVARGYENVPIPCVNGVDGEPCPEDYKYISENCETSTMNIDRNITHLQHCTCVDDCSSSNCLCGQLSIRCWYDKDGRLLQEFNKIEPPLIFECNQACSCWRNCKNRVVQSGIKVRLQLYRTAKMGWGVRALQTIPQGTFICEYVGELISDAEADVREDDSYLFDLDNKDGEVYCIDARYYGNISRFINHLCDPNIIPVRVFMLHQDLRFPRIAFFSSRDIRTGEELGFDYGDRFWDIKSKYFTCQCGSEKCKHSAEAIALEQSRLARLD
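AlphaScreen detection with an anti-monomethyl H3K9 antibody quantified product after a 2 h room-temperature reaction containing 500 nM biotinylated H3K9 peptide, 20 µM SAM and 20 nM enzyme, which had been preincubated 15 min with compound.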
L3MBTL1 block = blocks human L3MBTL1; Q9Y468; AID 485360; Potency, µM (series often up to 57.1 µM), for inactives: at the top dose activity, negative = inhibition, actives largely listed as inhibitors; AlphaScreen L3MBTL1–H3K9me1 peptide binding; 230,000 compounds, 0.66% hits; further: on the % scale 0 is the no-effect control and ±100 the full control effect; nearly all actives have a fitted effect of over 60% in size
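L3MBTL1 (50 nM) pre-complexed 30 min with biotinylated H3(1-15)K9me1 peptide (75 nM), then compounds added for 30 min at room temperature; AlphaScreen streptavidin donor/nickel chelate acceptor beads (10 ug/mL final) read after 30 min dark incubation.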
Active calls of the source: *; ? = inconclusive; . = no result shown; ! = not active in a repeat; [ ] = another dose, or the depositor's remark. Only some compounds are listed: those with a hit (about 11% of all), similar ones and a draw of the others. The call rests on the fitted dose curve; in most records, active means well fitted inhibition curve with a large enough effect; inconclusive means small, poorly fitted or top-dose-only effect; inactive means no such curve, though single readings can be large or run the other way. Potency means the concentration at half of the fitted maximal effect.

SMILES	BAZ2B block	HP1b chromo inh	JMJD2A Tudor	G9a block	L3MBTL1 block
COc1ccc(OCC(=O)N2CCN(CC3CC4C=CC3C4)CC2)cc1 (stereo unspecified)	50.1µM*	?	5.62µM*	17.8µM*	2.2%
O=C(O)CP(=O)(O)c1ccc(Cl)cc1	-35.6%	28.6%	39.8µM*	50.1µM*	0.4%
Nc1ccnn1C1CCNCC1	2.6%	?	-17.3%	22.4µM*	9.7%
O=C1NC(=O)C(=Cc2cc(Cl)ccc2OCc2ccc(C(=O)O)cc2)C(=O)N1	2.6%	10.7%	-12.3%	31.6µM*	.
C[N+]1=C(/C=C/Nc2ccccc2)C(C)(C)c2ccccc21	-33.1%	16.2%	-14.1%	?	-10.8%
O=[N+]([O-])c1cccc2c([N+](=O)[O-])cccc12	?	23.0%	-11.7%	2.6%[0.501 µM]	-7.7%
CCOc1cc2c(cc1OCC)-n1cccc1C(c1ccccc1O)NC2 (stereo unspecified)	50.1µM*	?	50.1µM*	50.1µM*	.
COc1ccc2c(c1OC)C(=O)OC2c1c(O)n(Cc2ccc(F)cc2)c(=O)[nH]c1=O (stereo unspecified)	?	21.2%	79.4µM*	-48.2%[12.7 µM]	.
Cc1ccc(C(=O)Nc2ccc(S(=O)(=O)N3CCC(c4nc5ccccc5s4)CC3)cc2)cc1	?	34.4%	-12.9%	-28.4%[59 µM]	.
C[C@H](CO)N1C[C@H](C)[C@@H](CN(C)Cc2ccc(-c3ccccc3)cc2)Oc2c(NC(=O)c3ccncc3)cccc2C1=O	.	3.2%	?	.	-4.8%
COc1ccc(NC(=O)CCCn2c(=O)oc3ccccc32)cc1Cl	-21.3%	46.8%	-5.0%	-8.8%[59 µM]	7.0%
CCc1c(C)nc(N)nc1N1N=C1SCC(=O)OC	-11.1%	0.4%	-19.6%	22.4%[12.7 µM]	6.4%
CC(C)OC(=O)c1c(N)n(Cc2ccco2)c2nc3ccccc3nc12	-12.4%	67.0%	11.9%	3.55µM*	7.9%
COc1cccc(CN2CCc3nc(N4CCN(c5ncccn5)CC4)ncc3C2)c1	39.8µM*	-6.7%	63.1µM*	-1.4%[12.7 µM]	.
C[C@@H]1C(=O)O[C@H]2C[C@@]34[C@H]5C[C@@H](C(C)(C)C)[C@]36[C@@H](OC(=O)[C@@H]6O)O[C@@]4(C(=O)O5)[C@]21O	8.2%	29.5%	-3.5%	9.6%	.
Cc1nc2c(=O)n(C)c(=O)nc-2n(C)n1	-4.8%	17.4%	5.5%	-18.4%[59 µM]	0.112µM*
Brc1ccc2[nH]cc(C=NN3CCCCCC3)c2c1	.	?	50.1µM*	.	.
C#CCNc1ccncc1S(=O)(=O)NC(=O)NC(C)C	-9.0%	24.3%	50.1µM*	?	2.7%
CCOc1ccc(Nc2c(S(=O)(=O)c3ccc(C)cc3)cnc3ccccc23)cc1	?	9.0%	?	-34.0%[59 µM]	.
CC1O[C@@H](O[C@@H]2C(O)C[C@H](O[C@@H]3C(O)C[C@@H](OC4CC[C@@]5(C)C6CC[C@]7(C)C(C8=CC(=O)OC8)CC[C@@]7(O)C6CC[C@@H]5C4)OC3C)OC2C)CC(O)[C@H]1O (stereo partly specified)	.	.	.	-13.0%[2.33 µM]	.
Cc1ccc(N2C(=O)/C(=C/c3ccc(CN(CCC#N)S(C)(=O)=O)o3)C(=O)NC2=S)cc1C	39.8µM*	.	.	8.91µM*	?
Cc1cnn(-c2cc(Oc3ccccc3)ncn2)c1	-0.1%	89.4%	38.2%	-48.9%	18.3%
COC(=O)c1ccc(Cl)c(NC(=O)CN2CCN(Cc3ccccc3)CC2)c1	4.1%	26.5%	-9.0%	11.2µM*	29.7%[11.4 µM]
CC1Cc2cc3c(cc2C(c2ccc(N)cc2)=NN1)OCO3 (stereo unspecified)	.	.	.	8.91µM*	.
CCn1c(-c2nn(-c3ccccc3)ccc2=O)n[nH]c1=S	?	41.4%	?	-125.6%[59 µM]	10.2%
SMILES	BAZ2B block	HP1b chromo inh	JMJD2A Tudor	G9a block	L3MBTL1 block
C[C@H](N)Cc1cnc[nH]1	.	.	.	-38.7%[59 µM]	.
CC[C@H](C)C(=O)O[C@@H]1[C@H](O)[C@@H]2[C@H](CN3C[C@@H](C)CC[C@@H]3[C@@]2(C)O)[C@@H]2C[C@@]34O[C@@]5(O)[C@@H](OC(=O)[C@](C)(O)CC)CC[C@@]3(C)[C@H]5[C@H](OC(C)=O)[C@@H](OC(C)=O)[C@H]4[C@]12O	.	.	.	25.6%[21.5 µM]	.
CCOc1cc(/C=C2\C(=O)NC(=O)N(CCc3ccc(F)cc3)C2=O)ccc1O	-16.8%	26.7%	-3.9%	39.8µM*	.
CCOc1cc2c(cc1OCC)-n1cccc1C(c1c(O)cccc1OC)NC2 (stereo unspecified)	44.7µM*	-22.6%	50.1µM*	-12.3%[2.33 µM]	.
COc1ccc(CCNCc2ccc3c(c2)n(C)c(=O)n3C)cc1	-3.6%	19.5%	-8.6%	-2.3%[59 µM]	.
CN(C)c1ccc2c(c1)N=C(c1ccco1)OP2(=S)N1CCOCC1 (stereo unspecified)	?	11.2µM*	79.4µM*	14.1µM*	-7.6%
CCCCN1CCS(=O)(=O)N(Cc2ccccc2Br)CC(C(=O)OC)C1 (stereo unspecified)	.	96.5%	-10.8%	.	0.1%
COc1cc([C@@H]2c3cc4c(cc3C[C@H]3COC(=O)[C@@H]32)OCO4)cc(OC)c1O	.	21.7%	-12.1%	.	.
O=C(Nc1ccc(Cl)c(C(F)(F)F)c1)c1ccc2c(c1)CCN2S(=O)(=O)c1ccccc1	2.2%	63.8%	5.7%	8.1%[59 µM]	.
C[C@]12CC[C@H]3[C@@H](CCC4=CC(=O)CC[C@@H]43)[C@@H]1CC[C@@H]2O	.	53.7%	-6.2%	-15.5%[59 µM]	0.7%
CCCCC1C(=O)NC(=S)N(C)C1=O (stereo unspecified)	.	-1.5%	79.4µM*	.	.
CCCCCOc1c(OC)ccc2cc(C(=O)NCc3ccc4c(c3)OCO4)c(=O)[nH]c12	.	.	.	35.9%[59 µM]	.
O=C(Nc1ccc2c(c1)OCO2)c1cccn(Cc2ccccc2)c1=O	-2.2%	40.7%	-2.9%	-30.7%[59 µM]	.
CC12CCCCC1N(O)CN2O (stereo unspecified)	3.9%	46.3%	?	7.94µM*	2.8%
CN1C(=O)C(=Cc2ccc(N3CCOCC3)o2)C(=O)N(C)C1=S	?	-22.4%	-19.2%	-4.3%	-4.7%
CC(=O)C1CCC2C3CCC4=CC(=O)CC[C@@]4(C)C3CC[C@]12C (stereo partly specified)	.	.	.	-20.9%[2.33 µM]	.
Cc1nc(-c2ccc(-c3ccc(C(=O)N4CCc5cc6c(cc54)C4(CCN(C)CC4)CO6)cc3)c(C)c2)no1	.	.	.	-13.9%[12.7 µM]	.
CC(=O)NC(Cc1ccc(N(CCCl)CCCl)cc1)C(=O)NC(C(=O)O)C(C)C (stereo unspecified)	-38.3%	20.5%	1.4%	-48.0%	-3.9%
C[C@]12CC[C@@H]3c4cc(O)c(O)cc4CC[C@H]3[C@@H]1CC[C@@H]2O	?	?	12.6µM*	8.91µM*	.
